PubChem BioAssay (NCI)
This is part of a sample that, as a whole, favours compounds with a hit. Of some 83,000 tested, about 20% had one in any assay.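 Step 1: grow cells in 96-well plates. Step 2: add test compound at a single concentration. Step 3: incubate 48 h. Step 4: record percent growth.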 Unmarked numbers belong to inactive results. Active and inactive are the calls of the source. How the source made its calls: active means growth percent below 10; inactive means the rest.

Tests used:
Experiment in all cases: NCI-60 one-dose screen, 48 h (100 = growth as untreated, 0 = no growth, -100 = all killed)
Conditions in all cases: 10 µM
[1] = tested on: NCI-H23 lung
[2] = tested on: NCI-H226 lung
[3] = tested on: NCI-H322M lung
[4] = tested on: HOP-62 NSCLC
[5] = tested on: NCI-H460 lung
[6] = tested on: NCI-H522 lung
[7] = tested on: A549/ATCC NSCLC
[8] = tested on: 786-0 renal
[9] = tested on: COLO 205 colon
[10] = tested on: DU-145 prostate

Compound | growth [1] | growth [2] | growth [3] | growth [4] | growth [5] | growth [6] | growth [7] | growth [8] | growth [9] | growth [10]
COc1ccc2c(c1)O/C(=C\c1ccc([N+](=O)[O-])o1)C2=O | -3.07% (active) | 22.3% | 41.5% | -12.4% (active) | -20.9% (active) | -63% (active) | -10.9% (active) | -27.3% (active) | -79.4% (active) | -11.1% (active)
CN(C)CCOc1nc2ccccc2c2c1-c1ccc(Cl)cc1C2=O | -43.9% (active) | 3.47% (active) | -34% (active) | -20.4% (active) | -20.7% (active) | -65.5% (active) | -28.4% (active) | 12.7% | -76.1% (active) | -14.2% (active)
COc1ccc(C2=Nc3c(C)nn(-c4ccccc4)c3NC(c3ccc(Oc4ccnc5cc(Cl)ccc45)c(OC)c3)C2)cc1 (stereo not given) | 77.8% | 74.3% | 95.1% | 113% | 81.6% | 62.1% | 84% | 89.8% | 83.6% | 100%
COc1cccc(Cn2c(-c3nonc3N)nc3ccccc32)c1 | 24.2% | 49.2% | 38.8% | 29.9% | 6.52% (active) | -18.4% (active) | 16.4% | 36.9% | -53.3% (active) | 4.99% (active)
COc1ccc(Nc2nc3ccc(NC(=O)NC4CCCCC4)cc3[nH]c2=O)cc1 | 94.1% | 94.5% | 96.1% | 83.9% | 102% | 87.3% | 89.5% | 72.7% | 112% | 107%
O=C(CNC(=O)OCc1ccccc1)NCC(=O)Oc1ccc([N+](=O)[O-])cc1 | 102% | 99% | 107% | 107% | 101% | 89.6% | 23.6% | 103% | 99.2% | 111%
CCCC#CCN(CC)CC | 111% | 107% | 108% | 117% | 107% | 97.6% | 93.8% | 100% | 110% | 123%
CC(C)N(CCNc1nc(C(Cl)(Cl)Cl)nc2cc(Cl)ccc12)C(C)C | -0.581% (active) | 0.531% (active) | 33.5% | -41.4% (active) | -45.6% (active) | -68.4% (active) | -41.6% (active) | -76.4% (active) | -89.8% (active) | -15% (active)
CCCCCCCCCCCCC1C/C=C\CCCC(=O)O1 (stereo not given) | 91.1% | 167% | 108% | 106% | 109% | 98.1% | 80.7% | 98.4% | 113% | 130%
O=C1C(=O)c2ccccc2C(O)=C1CCCc1ccc(C2CCCCCC2)cc1 | 23.4% | 37.6% | 23.7% | 40.8% | 11.6% | 42% | 22.7% | 55.7% | 36.5% | 44%
O=C(Nc1cccc(Cl)c1)Nc1nccs1 | 94.7% | 99.6% | 92.6% | 94.6% | 98.9% | 7.88% (active) | 28.6% | 95.6% | 126% | 114%
O=C1ON=[N+](c2ccc(Cc3ccc([N+]4=NOC(=O)C4CN4CCOCC4)cc3)cc2)C1CN1CCOCC1 (stereo not given) | 62.1% | 85.5% | 82.5% | 77% | 82.9% | 37% | 69.1% | 74% | 99.9% | 101%
COc1cc(-c2cc(/C=C/C(=O)c3ccc(N)cc3)[nH]n2)cc(OC)c1OC | 24.6% | 51.8% | 11.4% | 23.9% | -28.9% (active) | 10.8% | 1.29% (active) | -28.9% (active) | -45% (active) | 7.2% (active)
Cc1ccc(S(=O)(=O)Oc2ccc3c4c(c(=O)oc3c2)CCCCC4)cc1 | 62.9% | 55.9% | 95.1% | 81% | 37.2% | 57.9% | 40.9% | 66.6% | 28.5% | 87.8%
O=C1CC[C@@H]2CCCC[C@@H]2C1 | 99.9% | 105% | 110% | 96.7% | 112% | 90.3% | 107% | 103% | 108% | 123%
COc1ccccc1CNCCCN1C(=O)c2ccc3c4c(ccc(c24)C1=O)C(=O)N(CCCN)C3=O | -34.7% (active) | 47.3% | -30.7% (active) | 18.7% | -50.8% (active) | -79.1% (active) | -28% (active) | 4.32% (active) | -87.5% (active) | -95.6% (active)
O=C(C[n+]1ccccc1)c1ccc2ccccc2c1 | 88.1% | 96.4% | 95.2% | 89.1% | 104% | 103% | 96.7% | 87.6% | 102% | 87.9%
COc1cc(Cl)cc(-c2nn(-c3cccc(NC(=O)Nc4ccc(Cl)c(C(F)(F)F)c4)c3)cc2-c2ccncc2)c1 | 0.301% (active) | -2.82% (active) | 18.7% | 13.5% | 2.76% (active) | -10.4% (active) | 5.2% (active) | -4.76% (active) | -48.3% (active) | 15.2%
CN(C)CCN1C(=O)c2cccc3cc(N)cc(c23)C1=O | 31.5% | -30.3% (active) | 29.4% | 34% | 0.597% (active) | -28.3% (active) | 12% | 25.7% | 26.2% | 4.45% (active)
O=C(Nc1ccc(CN2CCc3nc4cc(O)c(O)cc4cc32)cc1)c1ccc(Cl)c(Cl)c1 | 105% | 78.7% | 94% | 107% | 102% | 101% | 111% | 104% | 99.4% | 104%
CCOC(=O)N1C/C(=C/c2ccc(F)cc2)C(=O)/C(=C/c2ccc(F)cc2)C1 | 12.2% | -18.7% (active) | 53.9% | -12.9% (active) | 3.07% (active) | -52.4% (active) | 22% | -58.7% (active) | 2.88% (active) | -6.4% (active)
CCN1CCC2(CC1)OC(c1ccccc1)C(c1ccccc1)O2 (stereo not given) | 106% | 96.6% | 133% | 114% | 118% | 116% | 105% | 92.7% | 106% | 115%
Clc1ccc(/C=C2\CCCC3=C2N=C2SC=NN2C3c2ccc(Cl)cc2)cc1 (stereo not given) | 94.8% | 107% | 96.2% | 112% | 97.2% | 106% | 88.6% | 103% | 113% | 98.3%
CCOCCOCCOCCOCCOCCOCCOCCOCCOCCO (tested in a mixture with another compound) | 7.79% (active) | 28.2% | 51.4% | 24.4% | 12.9% | -66.5% (active) | 14% | 39.3% | -89.7% (active) | 28.1%
O=C(/C(=C/c1ccccc1)CN1CCCCC1)c1ccccc1 | -51.5% (active) | -31% (active) | 47.1% | -26.5% (active) | -23.9% (active) | -84% (active) | -14.2% (active) | -91.5% (active) | -79.1% (active) | 8.22% (active)
O=C(Nc1cccc(-n2cc(-c3ccncc3)c(-c3ccc(O)c(Cl)c3)n2)c1)Nc1ccc(Cl)c(Cl)c1 | 5.31% (active) | 51.1% | -6.78% (active) | 8.83% (active) | -4.26% (active) | -13.1% (active) | 0.252% (active) | -6.94% (active) | 77.8% | 11.5%
